For 20 molecules, growth inhibition results are on record in PubChem BioAssay (NCI).

A short description of assay [1]: NCI Yeast Anticancer Drug Screen. Data for the rad50 strain (AID 155).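 Also: 0% = growth of vehicle-only cultures of the same strain.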 Conditions: S. cerevisiae rad50 strain growth inhibition; at 50.0 µM; active compounds read high. In short, it runs like this:
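Compounds were tested on a yeast strain with an engineered DNA damage repair alteration; the reported value is growth inhibition normalised to vehicle treatment.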

Assay [2] in a line: NCI Yeast Anticancer Drug Screen. Data for the mec2-1 strain (AID 157). Particulars: S. cerevisiae mec2-1 strain, at 50.0 µM, active compounds read high. In short, it runs like this:
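Yeast mec2-1 mutant treated with compound. Readout: growth inhibition vs vehicle controls.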

Assay [3] in a line: NCI Yeast Anticancer Drug Screen. Data for the sgs1 mgt1 strain (AID 161).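 Also: 0% = growth of cultures given vehicle only.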 Conditions: S. cerevisiae sgs1 mgt1 strain, at 50.0 µM, active compounds read high. The method, boiled down: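 Genetically altered yeast, compound exposure, growth inhibition relative to vehicle.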
Assay [4] in a line: NCI Yeast Anticancer Drug Screen. Data for the cln2 rad14 strain (AID 165).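 Also: 0% = growth equal to vehicle treated cultures.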 Particulars: S. cerevisiae cln2 rad14 strain, at 50.0 µM, active compounds read high. In short, it runs like this: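 cln2 rad14 yeast strain; compound exposure; growth inhibition read vs vehicle controls.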
The nature of assay [5]: NCI Yeast Anticancer Drug Screen. Data for the bub3 strain (AID 167). Particulars: S. cerevisiae bub3 mutant strain, at 50.0 µM, active compounds read high. The method, boiled down: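 Growth of a checkpoint-deficient yeast mutant is measured after compound exposure. Values represent inhibition relative to vehicle.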
Assay [6] is described as follows: NCI Yeast Anticancer Drug Screen. Data for the mlh1 rad18 strain (AID 175). Conditions: S. cerevisiae mlh1 rad18 strain growth inhibition; at 50.0 µM; active compounds read high. In short, it runs like this:
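Yeast w/ defined DNA-repair lesions; compound exposure; growth vs vehicle controls → % inhibition.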

Compounds without any hit were thinned out: in the full panel of roughly 79,000, 15% have a hit. Unmarked numbers belong to inactive results. Active and inactive are the calls of the source. Rule as the data show it: active = growth inhibition above about 70%; inactive = the rest.

Take `COC(=O)C12C=CC(C1)n1c(=O)n(-c3ccccc3)c(=O)n12` (stereo not given): the growth inhibition in assay [1] is -8.55%; in assay [2], 7.25%; in assay [3], 0.5%; in assay [4], -0.2%; in assay [5], 4.4%; in assay [6] it was -2.9%.

Consider `Cc1[nH]c(=O)nc2nc3ccc(Cl)cc3c(NCCNCCO)c12`, for which the growth inhibition was -37.5% in assay [1]; -42.4% in assay [2]; 24.1% in assay [3]; 3.5% in assay [4]; -0.9% in assay [5]; -43.6% in assay [6].

Regarding `CC(C)c1ccc([N+](=O)[O-])cc1`, the growth inhibition in assay [1] is 31.5%; in assay [2], 11.1%; in assay [3], 11.2%; in assay [4], 26.6%; in assay [5] it was 5.95%; in assay [6] it was 16.9%.

On to `O=C1CCCN(Cc2ccccc2)C1`, for which the growth inhibition in assay [1] was -4.2%; in assay [2], -25.2%; in assay [3], 0.35%; in assay [4] it was 1.2%; in assay [5], -0.4%; in assay [6], 9.45%.

For the molecule `Cc1ccc(NC(=O)Oc2ccc(F)cc2)cc1NC(=O)Oc1ccc(F)cc1`, the growth inhibition was 25.9% in assay [1]; 13.3% in assay [2]; 15.3% in assay [3]; 15.2% in assay [4]; -4.95% in assay [5]; 33.6% in assay [6].

In the case of `COC(=O)C1=C(C(=O)OC)C(=Nc2ccccc2)c2ccccc2C1=O`, the growth inhibition is 46.8% in assay [1]; 35.3% in assay [2]; 74.2% (active) in assay [3]; 8.2% in assay [4]; 51.4% in assay [5]; 90.6% (active) in assay [6].

For `Cc1cc(C)c(C(=O)Oc2ccc(C)c(CC(Cl)(Cl)Cl)c2)c(C)c1`, the growth inhibition in assay [1] was 32.8%; in assay [2], 9%; in assay [3], 4.85%; in assay [4] it was 19.1%; in assay [5], -0.2%; in assay [6], 14.4%.

Regarding `COC(=O)C1C2CC3C1C3C2C(=O)OC` (stereo not given), the growth inhibition was -14.2% in assay [1]; -8.2% in assay [2]; -4.45% in assay [3]; 19.6% in assay [4]; -14.6% in assay [5]; -18.6% in assay [6].

For `Cc1ccc(C(=O)/C=C/c2ccc3c(c2)OCO3)c(C)c1`, the growth inhibition in assay [1] is 39.9%; in assay [2], 21.8%; in assay [3], 52.6%; in assay [4] it was -6.7%; in assay [5], 47.5%; in assay [6], 33.3%.

Take `CC(C)NC(=O)N(C(=O)C(F)(F)F)C(C)C`: the growth inhibition was -0.95% in assay [1]; 7.45% in assay [2]; -4.6% in assay [3]; -41% in assay [4]; 2.1% in assay [5]; 7.5% in assay [6].

`O=C(N/N=C(/c1nc2ccc(Cl)cc2[nH]c1=O)C(O)c1ccc(Cl)cc1Cl)c1ccncc1` (stereo not given): the growth inhibition in assay [1] is 12.5%; in assay [2], 10.2%; in assay [3], -15.5%; in assay [4], -34.6%; in assay [5] it was -3.6%; in assay [6] it was 23.1%.

With `O=C(O)c1nccc2c(O)cccc12`, the growth inhibition in assay [1] was -5.75%; in assay [2], -4.45%; in assay [3], -16.1%; in assay [4], -19.6%; in assay [5], -23.9%; in assay [6] it was 3.3%.

`COc1ccc(/C=C2\CCC(CCN(C)C)(C3=CCCC3)C2=O)cc1` (stereo not given): the growth inhibition in assay [1] was 2.1%; in assay [2] it was -6.6%; in assay [3], 15%; in assay [4] it was 18.1%; in assay [5], -14.4%; in assay [6] it was 9.4%.

As to `CCOC(=O)/C(=C\c1c(C)[nH]c2ccccc12)P(=O)(OCC)OCC`, the growth inhibition in assay [1] is -15.2%; in assay [2], -15.7%; in assay [3] it was -22.9%; in assay [4], -0.3%; in assay [5], -8.95%; in assay [6], 11.5%.

`CNCCC(=O)c1ccccc1`: the growth inhibition was -20.9% in assay [1]; -14.3% in assay [2]; -14.4% in assay [3]; -64.8% in assay [4]; -17.6% in assay [5]; 2.25% in assay [6].

Regarding `O=Cc1cc(N=Nc2ccc(S(=O)(=O)O)cc2)ccc1O`, the growth inhibition is 5.8% in assay [1]; -35.5% in assay [2]; -1.45% in assay [3]; 14.9% in assay [4]; -17.6% in assay [5]; 3.6% in assay [6].

For `CCCCOP(=O)(Cc1ccc(Cl)cc1Cl)OCCCC`, the growth inhibition is 99.5% (active) in assay [1]; 99.7% (active) in assay [2]; 99.5% (active) in assay [3]; 99% (active) in assay [4]; 99.4% (active) in assay [5]; 99.5% (active) in assay [6].

Take `C1CCCCCc2c(-c3n[nH]c4c3CCCCCCCCCC4)n[nH]c2CCCC1`: the growth inhibition in assay [1] is -8.1%; in assay [2], -1.45%; in assay [3] it was -8.2%; in assay [4] it was 7.9%; in assay [5], 2.75%; in assay [6], 43.8%.

Consider `O=C1N=NC(=O)N1c1ccccc1`, for which the growth inhibition in assay [1] is -6.75%; in assay [2] it was 4.3%; in assay [3] it was 1%; in assay [4], -22.2%; in assay [5], -0.05%; in assay [6], 2.35%.

Take `OC1CNc2c(ccc3ccccc23)C1` (stereo not given): the growth inhibition in assay [1] is 10.7%; in assay [2], -26.4%; in assay [3] it was -13.4%; in assay [4] it was -17%; in assay [5], -38%; in assay [6], -6.25%.
